Ten compounds from PubChem BioAssay (NCI) can be followed below.

Assay [1] is described as follows: NCI Yeast Anticancer Drug Screen. Data for the rad50 strain (AID 155).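 Note: 0% = growth of vehicle-only cultures of the same strain.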 The conditions noted are these: S. cerevisiae rad50 strain growth inhibition, hits give high values. In outline: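 Compounds were tested on a yeast strain with an engineered DNA damage repair alteration; the reported value is growth inhibition normalised to vehicle treatment.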
Assay [2] in a line: NCI Yeast Anticancer Drug Screen. Data for the mec2-1 strain (AID 157). The conditions noted are these: S. cerevisiae mec2-1 strain, hits give high values. In outline: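 Readout is yeast growth inhibition, normalised to vehicle-treated controls, in the mec2-1 strain exposed to compound.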
The nature of assay [3]: NCI Yeast Anticancer Drug Screen. Data for the sgs1 mgt1 strain (AID 161).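 Note: 0% = growth of cultures given vehicle only.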 The conditions noted are these: S. cerevisiae sgs1 mgt1 strain, hits give high values. In outline: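 Yeast cells carrying a defined DNA-repair defect were exposed to test compounds. Growth inhibition was measured relative to vehicle-treated controls.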
Assay [4] is described as follows: NCI Yeast Anticancer Drug Screen. Data for the cln2 rad14 strain (AID 165).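 Note: 0% = growth equal to vehicle treated cultures.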 The conditions noted are these: S. cerevisiae cln2 rad14 strain, hits give high values. In short, it runs like this: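 Relative to vehicle controls, growth inhibition of compound-treated cln2 rad14 yeast was recorded.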
A short description of assay [5]: NCI Yeast Anticancer Drug Screen. Data for the bub3 strain (AID 167). The conditions noted are these: S. cerevisiae bub3 mutant strain, hits give high values. In short, it runs like this:
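Growth of a checkpoint-deficient yeast mutant is measured after compound exposure. Values represent inhibition relative to vehicle.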

Assay [6] is described as follows: NCI Yeast Anticancer Drug Screen. Data for the mlh1 rad18 strain (AID 175). To be noted: S. cerevisiae mlh1 rad18 strain growth inhibition, hits give high values. In outline: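 Test agents were incubated with a yeast strain of defined genotype (DNA damage repair defect). Inhibition of growth was derived by comparison with vehicle-exposed cultures.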
Where [7] appears, read: at 5.0 µM (retest, dose inferred, filed as 0.5).
The mark [8] stands for this setting: at 50.0 µM (retest, dose inferred, filed as 5.0).

About 79,000 compounds went through this panel and 15% of them were active in at least one assay; those are over-represented in the sample as a whole. Values without a mark were called inactive. Activity calls are given as the source filed them. Cut-off read from the data, not from the text of the source: active = growth inhibition above about 70%; inactive = the rest.

With `O=[N+]([O-])/C(Cl)=C/C(=C1/Nc2ccccc2O1)[N+](=O)[O-]`, the growth inhibition was 17% in assay [1] (setting [7]); 87% (active) in assay [1] (setting [8]); 79.9% (active) in assay [1] (at 50.0 µM); -11% in assay [2] (setting [7]); 47% in assay [2] (setting [8]); 65.6% in assay [2] (at 50.0 µM). Moreover, the growth inhibition is -14% in assay [3] (setting [7]); 48% in assay [3] (setting [8]); 72.5% (active) in assay [3] (at 50.0 µM); -12% in assay [4] (setting [7]); 47% in assay [4] (setting [8]); 65.4% in assay [4] (at 50.0 µM). Moreover, the growth inhibition was -15% in assay [5] (setting [7]); 53% in assay [5] (setting [8]); 71.2% (active) in assay [5] (at 50.0 µM); 17% in assay [6] (setting [7]); 75% (active) in assay [6] (setting [8]); 69% in assay [6] (at 50.0 µM).
In the case of `O=c1[nH]c2c([N+](=O)[O-])cc(Cl)cc2nc1/C=C(\O)c1ccccn1`, the growth inhibition was 8% in assay [1] (setting [7]); 61% in assay [1] (setting [8]); 51.8% in assay [1] (at 50.0 µM); -1% in assay [2] (setting [7]); 26% in assay [2] (setting [8]); 5.8% in assay [2] (at 50.0 µM). Besides, the growth inhibition in assay [3] (setting [7]) was 7%; in assay [3] (setting [8]), 41%; in assay [3] (at 50.0 µM), 49.2%; in assay [4] (setting [7]), 4%; in assay [4] (setting [8]) it was 52%; in assay [4] (at 50.0 µM), 37%. Also, the growth inhibition in assay [5] (setting [7]) is 14%; in assay [5] (setting [8]), 27%; in assay [5] (at 50.0 µM) it was 12.1%; in assay [6] (setting [7]), 11%; in assay [6] (setting [8]), 46%; in assay [6] (at 50.0 µM) it was 79.2% (active).
For the compound `C(=C\[P+](c1ccccc1)(c1ccccc1)c1ccccc1)/c1ccccc1`, the growth inhibition was 86% (active) in assay [1] (setting [7]); 99% (active) in assay [1] (setting [8]); 98.8% (active) in assay [1] (at 50.0 µM); 94% (active) in assay [2] (setting [7]); 99% (active) in assay [2] (setting [8]); 99.7% (active) in assay [2] (at 50.0 µM). In addition, the growth inhibition in assay [3] (setting [7]) was 80% (active); in assay [3] (setting [8]), 99% (active); in assay [3] (at 50.0 µM) it was 99.2% (active); in assay [4] (setting [7]), 76% (active); in assay [4] (setting [8]) it was 98% (active); in assay [4] (at 50.0 µM) it was 98.1% (active). Further, the growth inhibition in assay [5] (setting [7]) was 85% (active); in assay [5] (setting [8]) it was 98% (active); in assay [5] (at 50.0 µM), 98.8% (active); in assay [6] (setting [7]) it was 91% (active); in assay [6] (setting [8]), 98% (active); in assay [6] (at 50.0 µM), 99.1% (active).
Regarding `CC1COC(c2cn[nH]c2C(N)=O)C1O` (stereo not given), the growth inhibition in assay [1] (setting [7]) is -7%; in assay [1] (setting [8]), 13%; in assay [1] (at 50.0 µM), -0.5%; in assay [2] (setting [7]), 5%; in assay [2] (setting [8]), 15%; in assay [2] (at 50.0 µM) it was 21%. For the same compound, the growth inhibition was 7% in assay [3] (setting [7]); 14% in assay [3] (setting [8]); -6.4% in assay [3] (at 50.0 µM); -33% in assay [4] (setting [7]); -18% in assay [4] (setting [8]); 39.4% in assay [4] (at 50.0 µM). For the same compound, the growth inhibition in assay [5] (setting [7]) is 4%; in assay [5] (setting [8]), 24%; in assay [5] (at 50.0 µM), 0.85%; in assay [6] (setting [7]), 3%; in assay [6] (setting [8]) it was 16%; in assay [6] (at 50.0 µM) it was 7.65%.
`CC1=C(C(=O)Nc2ccccc2)C(c2cccc3ccccc23)C(C(=O)Nc2ccccc2)=C(C)N1`: the growth inhibition is -2% in assay [1] (setting [7]); 53% in assay [1] (setting [8]); 71% (active) in assay [1] (at 50.0 µM); -17% in assay [2] (setting [7]); 51% in assay [2] (setting [8]); 91% (active) in assay [2] (at 50.0 µM). In addition, the growth inhibition in assay [3] (setting [7]) is 0%; in assay [3] (setting [8]), 41%; in assay [3] (at 50.0 µM), 48.6%; in assay [4] (setting [7]) it was -2%; in assay [4] (setting [8]), 64%; in assay [4] (at 50.0 µM), 64.3%. The growth inhibition in assay [5] (setting [7]) is -7%; in assay [5] (setting [8]), 53%; in assay [5] (at 50.0 µM), 89% (active); in assay [6] (setting [7]) it was -4%; in assay [6] (setting [8]), 53%; in assay [6] (at 50.0 µM), 58.7%.
Regarding `O=C1C(c2ccccc2)=[N+]([O-])c2cc([N+](=O)[O-])c(/C(Cl)=C/c3ccccc3)cc21`, the growth inhibition in assay [1] (setting [7]) was 4%; in assay [1] (setting [8]), 8%; in assay [1] (at 50.0 µM), 54.8%; in assay [2] (setting [7]), 5%; in assay [2] (setting [8]), 33%; in assay [2] (at 50.0 µM), 94.5% (active). The growth inhibition in assay [3] (setting [7]) was 6%; in assay [3] (setting [8]), 16%; in assay [3] (at 50.0 µM) it was 71.5% (active); in assay [4] (setting [7]), 11%; in assay [4] (setting [8]), 9%; in assay [4] (at 50.0 µM), 39.2%. Besides, the growth inhibition in assay [5] (setting [7]) was 7%; in assay [5] (setting [8]), 7%; in assay [5] (at 50.0 µM), 97.9% (active); in assay [6] (setting [7]), 3%; in assay [6] (setting [8]), 3%; in assay [6] (at 50.0 µM) it was 96.2% (active).
With `CN1CCN(CCn2c3c4ccccc4ccc3c3oc(=O)c4ccccc4c32)CC1`, the growth inhibition in assay [1] (setting [7]) was 40%; in assay [1] (setting [8]), 95% (active); in assay [1] (at 50.0 µM), 38.5%; in assay [2] (setting [7]) it was -13%; in assay [2] (setting [8]) it was 97% (active); in assay [2] (at 50.0 µM) it was 89.7% (active). Also, the growth inhibition was 28% in assay [3] (setting [7]); 96% (active) in assay [3] (setting [8]); 91.2% (active) in assay [3] (at 50.0 µM); 22% in assay [4] (setting [7]); 92% (active) in assay [4] (setting [8]); 90.4% (active) in assay [4] (at 50.0 µM). The growth inhibition in assay [5] (setting [7]) was 19%; in assay [5] (setting [8]), 97% (active); in assay [5] (at 50.0 µM), 91.8% (active); in assay [6] (setting [7]), 13%; in assay [6] (setting [8]), 97% (active); in assay [6] (at 50.0 µM), 90.8% (active).
Consider `CCOC(=O)Nc1nc2ccc(SC#N)cc2s1`, for which the growth inhibition is 8% in assay [1] (setting [7]); 85% (active) in assay [1] (setting [8]); 92.9% (active) in assay [1] (at 50.0 µM); 1% in assay [2] (setting [7]); 81% (active) in assay [2] (setting [8]); 64.8% in assay [2] (at 50.0 µM). Moreover, the growth inhibition in assay [3] (setting [7]) is 9%; in assay [3] (setting [8]) it was 96% (active); in assay [3] (at 50.0 µM), 79.8% (active); in assay [4] (setting [7]), 6%; in assay [4] (setting [8]), 88% (active); in assay [4] (at 50.0 µM), 57.5%. In addition, the growth inhibition in assay [5] (setting [7]) was 23%; in assay [5] (setting [8]) it was 93% (active); in assay [5] (at 50.0 µM), 88.2% (active); in assay [6] (setting [7]) it was 9%; in assay [6] (setting [8]) it was 94% (active); in assay [6] (at 50.0 µM), 50.5%.
In the case of `COC(O)C12OC3CO[Si](C(C)C)(C(C)C)O[Si](C(C)C)(C(C)C)OC3C1Oc1nc(=O)ccn12` (stereo not given), the growth inhibition was 10% in assay [1] (setting [7]); 98% (active) in assay [1] (setting [8]); 88.7% (active) in assay [1] (at 50.0 µM); 13% in assay [2] (setting [7]); 99% (active) in assay [2] (setting [8]); 91.7% (active) in assay [2] (at 50.0 µM). The growth inhibition in assay [3] (setting [7]) is -25%; in assay [3] (setting [8]), 98% (active); in assay [3] (at 50.0 µM) it was 86.5% (active); in assay [4] (setting [7]), 1%; in assay [4] (setting [8]) it was 97% (active); in assay [4] (at 50.0 µM), 86.7% (active). For the same compound, the growth inhibition was -4% in assay [5] (setting [7]); 98% (active) in assay [5] (setting [8]); 87.5% (active) in assay [5] (at 50.0 µM); 15% in assay [6] (setting [7]); 98% (active) in assay [6] (setting [8]); -69.8% in assay [6] (at 50.0 µM).
`O=C(Nc1c(Cl)cc([N+](=O)[O-])cc1Cl)/C(=N\Nc1cccc(Cl)c1)c1c(O)c2ccccc2oc1=O`: the growth inhibition in assay [1] (setting [7]) is 15%; in assay [1] (setting [8]), 15%; in assay [1] (at 50.0 µM) it was 69%; in assay [2] (setting [7]) it was 25%; in assay [2] (setting [8]) it was 25%; in assay [2] (at 50.0 µM), 18.1%. The growth inhibition in assay [3] (setting [7]) was 14%; in assay [3] (setting [8]), 14%; in assay [3] (at 50.0 µM) it was -1%; in assay [4] (setting [7]), 8%; in assay [4] (setting [8]), 8%; in assay [4] (at 50.0 µM) it was 25.7%. For the same compound, the growth inhibition in assay [5] (setting [7]) is 5%; in assay [5] (setting [8]), 5%; in assay [5] (at 50.0 µM), 31%; in assay [6] (setting [7]), 26%; in assay [6] (setting [8]) it was 26%; in assay [6] (at 50.0 µM) it was 47.3%.
